Assays:
Assay in all cases: protein binding microarray; high values mean tight binding
Settings in all cases: dsDNA, one strand shown
[1] = molecular target: RELARELA (p65 homodimer) (Homo sapiens, UniProt Q04206 1-307)
[2] = molecular target: p50p50 homodimer (Homo sapiens, UniProt P19838 7-356)
[3] = molecular target: T1, p52p52 homodimer (Homo sapiens, UniProt Q00653 4-332)
T1 sequence: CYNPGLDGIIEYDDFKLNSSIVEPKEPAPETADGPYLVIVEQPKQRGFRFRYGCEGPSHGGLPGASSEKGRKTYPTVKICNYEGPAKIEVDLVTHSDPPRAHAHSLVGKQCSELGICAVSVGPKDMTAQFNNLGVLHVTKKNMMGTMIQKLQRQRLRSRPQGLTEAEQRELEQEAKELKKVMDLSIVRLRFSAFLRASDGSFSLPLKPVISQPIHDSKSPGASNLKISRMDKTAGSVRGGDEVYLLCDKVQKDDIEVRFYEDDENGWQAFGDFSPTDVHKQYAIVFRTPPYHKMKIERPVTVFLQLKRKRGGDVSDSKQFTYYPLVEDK

[4] = molecular target: RELA (p65) subunit of heterodimer;p50 subunit (Homo sapiens;Homo sapiens, UniProt Q04206;P19838 1-307;7-356)
Chain of RELA (p65) subunit of heterodimer;p50 subunit (Q04206 1-307, chain 1 of 2): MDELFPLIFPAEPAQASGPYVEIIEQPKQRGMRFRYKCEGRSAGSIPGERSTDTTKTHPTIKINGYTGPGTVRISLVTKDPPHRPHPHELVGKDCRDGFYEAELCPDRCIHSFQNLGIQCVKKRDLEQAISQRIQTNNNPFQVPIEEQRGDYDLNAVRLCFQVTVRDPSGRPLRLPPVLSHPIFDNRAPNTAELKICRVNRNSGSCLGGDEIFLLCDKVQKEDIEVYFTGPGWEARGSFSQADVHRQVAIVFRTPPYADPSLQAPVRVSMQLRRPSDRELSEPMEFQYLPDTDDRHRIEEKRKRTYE
Chain of RELA (p65) subunit of heterodimer;p50 subunit (P19838 7-356, chain 2 of 2): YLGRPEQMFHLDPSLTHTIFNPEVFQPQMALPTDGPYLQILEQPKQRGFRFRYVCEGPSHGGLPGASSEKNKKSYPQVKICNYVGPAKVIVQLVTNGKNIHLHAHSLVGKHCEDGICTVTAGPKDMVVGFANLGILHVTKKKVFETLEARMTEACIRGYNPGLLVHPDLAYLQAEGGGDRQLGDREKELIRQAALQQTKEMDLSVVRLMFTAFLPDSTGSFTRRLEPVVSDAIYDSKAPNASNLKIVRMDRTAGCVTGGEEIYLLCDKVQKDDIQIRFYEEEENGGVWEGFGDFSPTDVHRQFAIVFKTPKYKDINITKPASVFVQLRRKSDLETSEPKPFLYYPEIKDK

[5] = molecular target: RELA (p65) subunit of heterodimer;p52 subunit (Homo sapiens;Homo sapiens, UniProt Q04206;Q00653 1-307;4-332)
[6] = molecular target: RELB subunit;p50 subunit (Homo sapiens;Homo sapiens, UniProt Q01201;P19838 120-401;7-356)
[7] = molecular target: T2, RELB subunit;p52 subunit (Homo sapiens;Homo sapiens, UniProt Q01201;Q00653 120-401;4-332)
T2 sequence 1: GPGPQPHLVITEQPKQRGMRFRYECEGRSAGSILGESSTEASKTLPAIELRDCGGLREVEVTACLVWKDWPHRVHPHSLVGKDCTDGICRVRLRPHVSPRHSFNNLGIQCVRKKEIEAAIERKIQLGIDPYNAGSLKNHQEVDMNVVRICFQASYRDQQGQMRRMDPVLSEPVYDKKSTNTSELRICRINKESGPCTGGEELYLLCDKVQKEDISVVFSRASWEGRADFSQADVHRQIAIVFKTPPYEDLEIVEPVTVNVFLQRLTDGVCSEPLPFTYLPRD
T2 sequence 2: T1 sequence

[8] = molecular target: C-Rel subunit;p50 subunit (Homo sapiens;Homo sapiens, UniProt Q04864;P19838 1-285;7-356)
[9] = molecular target: T3, C-Rel subunit;p52 subunit (Homo sapiens;Homo sapiens, UniProt Q04864;Q00653 1-285;4-332)
T3 sequence 1: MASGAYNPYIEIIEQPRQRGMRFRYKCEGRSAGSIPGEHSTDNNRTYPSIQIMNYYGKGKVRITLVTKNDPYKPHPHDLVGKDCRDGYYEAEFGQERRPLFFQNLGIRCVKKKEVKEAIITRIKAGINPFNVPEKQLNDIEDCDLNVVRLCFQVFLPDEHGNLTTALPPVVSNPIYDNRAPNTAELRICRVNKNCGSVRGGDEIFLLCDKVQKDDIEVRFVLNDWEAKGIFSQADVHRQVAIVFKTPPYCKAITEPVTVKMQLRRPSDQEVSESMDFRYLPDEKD
T3 sequence 2: T1 sequence

Chain of p50p50 homodimer (P19838 7-356): as the sequence (P19838 7-356, chain 2 of 2) above
Chain of RELARELA (p65 homodimer) (Q04206 1-307): as the sequence (Q04206 1-307, chain 1 of 2) above

Row | Sequence | binding signal [1] [z-score] | binding signal [2] [z-score] | binding signal [3] [z-score] | binding signal [4] [z-score] | binding signal [5] [z-score] | binding signal [6] [z-score] | binding signal [7] [z-score] | binding signal [8] [z-score] | binding signal [9] [z-score]
1 | CAATACGCCCC | 0.0573 | 0.196 | 0.145 | 0.039 | 0.0537 | 0.204 | 0.503 | 0.297 | 0.13
2 | GAAGGTGCCCT | -0.528 | -0.946 | -0.486 | -0.722 | -0.698 | -0.821 | -0.597 | -1.15 | -0.907
3 | GGATAGACCCC | -0.296 | -0.324 | -0.227 | -0.111 | -0.128 | -0.398 | 0.071 | -0.41 | -0.251
4 | CAGGTTGTCCT | -0.115 | -0.869 | -0.451 | -0.774 | -0.884 | -0.961 | -0.805 | -1.05 | -0.71
5 | AAAGGGTTCCT | -0.817 | -1.23 | -0.468 | -0.866 | -0.749 | -1.03 | -0.714 | -0.957 | -0.558
6 | CGAGATACCCC | -0.193 | 0.305 | 0.114 | 0.439 | 0.228 | 0.539 | 0.921 | 0.515 | 0.344
7 | CAATGTGTCCT | 0.249 | -1.04 | -0.284 | -0.926 | -0.828 | -0.731 | -0.475 | -0.887 | -0.764
8 | GGGGGAACCCC | 2.66 | 1.15 | 3.25 | 2.25 | 3.23 | 2.62 | 2.86 | 2.58 | 3.54
9 | GAAATGACCCT | -0.43 | -0.328 | -0.304 | -0.247 | -0.11 | -0.287 | -0.38 | -0.632 | -0.223
10 | AGATACATCCC | -0.0343 | -0.79 | -0.47 | -0.557 | -0.673 | -0.73 | -0.746 | -0.981 | -0.677
11 | CGGGGCACCCC | 0.313 | 0.323 | 1.21 | 0.7 | 1.06 | 0.451 | 1.1 | 0.899 | 1.43
12 | GAGTTAATCCC | 0.0777 | -0.527 | -0.147 | -0.451 | -0.217 | -0.125 | -0.157 | -0.186 | -0.227
13 | GGATACTTCCT | 0.213 | -1.36 | -0.625 | -0.647 | -0.831 | -1.14 | -0.942 | -1.04 | -0.591
14 | CGAATACCCCT | 0.147 | 1.13 | 0.86 | 1.17 | 1.12 | 1.03 | 1.63 | 0.876 | 0.881
15 | GAAATCCTCCT | -0.0844 | -0.961 | -0.613 | -0.658 | -0.961 | -0.979 | -0.866 | -0.982 | -0.715

Reference: paper PMC3218832
